The full list was thinned out, with hits kept by preference.
ST2 inh: IL1RL1 inhibition; Q01638; AlphaLISA ST2-Fc/biotin-IL-33 interaction, 1 h; inhibition, % for hits at 17 µM; actives 2.3% (n = 78,000); AID 1259354; in the data active = inhibition above about 30%
Target sequence (Q01638 whole entry, looked up): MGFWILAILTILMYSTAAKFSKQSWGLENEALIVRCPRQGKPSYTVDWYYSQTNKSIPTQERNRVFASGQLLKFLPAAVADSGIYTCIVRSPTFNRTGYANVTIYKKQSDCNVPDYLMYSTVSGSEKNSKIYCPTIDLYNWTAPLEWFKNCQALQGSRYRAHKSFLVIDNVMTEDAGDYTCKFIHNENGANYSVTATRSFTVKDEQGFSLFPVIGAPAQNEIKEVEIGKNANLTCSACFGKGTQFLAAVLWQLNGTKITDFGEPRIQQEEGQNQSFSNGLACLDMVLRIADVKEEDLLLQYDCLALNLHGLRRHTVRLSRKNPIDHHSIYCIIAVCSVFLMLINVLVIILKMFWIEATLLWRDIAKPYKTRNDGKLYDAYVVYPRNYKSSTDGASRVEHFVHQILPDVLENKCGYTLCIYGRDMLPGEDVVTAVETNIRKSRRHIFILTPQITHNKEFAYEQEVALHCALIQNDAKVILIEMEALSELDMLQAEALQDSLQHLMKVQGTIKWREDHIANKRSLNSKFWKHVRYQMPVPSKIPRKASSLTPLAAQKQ
Large screens that a line does not name were inactive.

COc1ccc(C(c2c(O)c3ccccc3oc2=O)c2c(C)n(C)n(-c3ccccc3)c2=O)cc1 (stereo unspecified)	none
COc1ccc(N=Cc2cc3c(cc2O)OC(N)=C(C#N)C3c2ccco2)cc1 (stereo unspecified)	ST2 inh 30.0%
COc1cccc(CN2CCN(c3ccc(F)cc3)CC2)c1	none
CCOc1ccc(CN2CCN(c3ccc(OC)cc3)CC2)cc1	ST2 inh 34%
N#CC1=C(N)Oc2c(c(=O)oc3ccccc23)C1c1ccc(F)cc1 (stereo unspecified)	none
Fc1ccc(N2CCN(Cc3ccccc3)CC2)cc1	none
CN1CCN(Cc2cccc(Br)c2)CC1	none
COc1ccccc1N1CCN(Cc2ccc(Cl)cc2)CC1	none
C=CCNc1ccccc1C(=O)N1C[C@@H]2C[C@H](C1)c1cccc(=O)n1C2	none
COc1cc(C)c(CN2CCN(c3ccccc3)CC2)cc1C	ST2 inh 31%
C=CCN1C(=O)NC(=O)/C(=C/c2cc(Br)c(OCC(=O)O)c(OC)c2)C1=O	none
COc1ccc(C(=O)N2C[C@@H]3C[C@H](C2)c2c(-c4cccc(C#N)c4)ccc(=O)n2C3)cc1	none
CN(C)CC(=O)N1C[C@@H]2C[C@H](C1)c1c(-c3cncnc3)ccc(=O)n1C2	none
Cc1cc(Cl)ccc1C(=O)C1CCCN(C2CSCCSC2)C1 (stereo unspecified)	none
COc1ccc(Cl)cc1/C=C/[N+](=O)[O-]	ST2 inh 97%
C#CCOc1c(I)cc(/C=C/[N+](=O)[O-])cc1OC	none
Cc1c(C(c2ccccc2Cl)c2c(O)c3ccccc3oc2=O)c(=O)n(-c2ccccc2)n1C (stereo unspecified)	none
O=[N+]([O-])c1ccc(N2CCN(Cc3cccc(Cl)c3)CC2)cc1	ST2 inh 36%
COc1ccc(CN2CCN(c3ccccc3)CC2)cc1O	none
Cc1ccccc1N1CCN(Cc2ccc(Cl)cc2)CC1	none
COc1ccc(NC(=O)NC[C@H]2C[C@@H]3CCN2C[C@@H]3c2cc(-c3ccc(F)cc3)nn2C)cc1	none
COc1ccc(N2CCN(Cc3ccc(Cl)cc3Cl)CC2)cc1	ST2 inh 36.0%
Cc1cc(NC(=O)c2cccn(Cc3cccc(C(F)(F)F)c3)c2=O)no1	none
COc1ccc(N2CCN(Cc3ccc(OC)c(C)c3)CC2)cc1	ST2 inh 36.0%
Cn1nc(-c2cccs2)cc1[C@H]1CN2CC[C@H]1C[C@@H]2CNC(=O)N1CCOCC1	none
O=[N+]([O-])c1ccccc1CN1CC=C(c2ccc(F)cc2)CC1	ST2 inh 30%
CCC(C)NC(=O)CN1C(=O)C(C)N=C(c2ccccc2)c2ccccc21 (stereo unspecified)	none
CCN(CC)C[C@H]1CN2CC[C@H]1C[C@@H]2CNC(=S)Nc1ccc(N(C)C)cc1	none
CC(C)(C)CC(=O)N1C[C@@H]2C[C@H](C1)c1ccc(NS(=O)(=O)c3cccs3)c(=O)n1C2	none
COc1ccccc1-c1cc([C@H]2CN3CC[C@H]2C[C@@H]3CO)n(C)n1	none
COc1ccc(-c2cc([C@H]3CN4CC[C@H]3C[C@@H]4CNC(=O)NC(C)C)n(C)n2)cc1OC	none
C=C[C@H]1CN2CC[C@H]1C[C@@H]2CNC(=S)Nc1cc(C)cc(C)c1	none
N#CC1=C(N)Oc2n[nH]c(C(F)(F)F)c2C1c1ccc(F)cc1 (stereo unspecified)	none
CCN1CCN(Cc2cccc(Br)c2)CC1	none
NC(Cc1cc(O)c(O)cc1O)C(=O)O (stereo unspecified)	ST2 inh 95.0%
COc1ccccc1CN1CCN(c2ccccc2)CC1	none
Fc1ccc(CN2CCN(c3ccccc3)CC2)cc1	none
COc1ccc(CN2CCN(c3ccccc3)CC2)c(OC)c1	none
COc1ccc(-c2cc([C@H]3CN4CC[C@H]3C[C@@H]4COC(=O)NC3CCCCC3)n(C)n2)cc1	none
COc1ccc2c(c1)O/C(=C\c1ccccc1)C2=O	none
CCNC(=O)NC[C@H]1C[C@@H]2CCN1C[C@@H]2c1cc(-c2ccc(OC)cc2)nn1C	none
CCOc1ccccc1N1CCN(Cc2ccccc2Cl)CC1	none
Nc1c2c(nc3ccccc13)CCCCC2	none
Cc1o[nH]c(=O)c1CC(N)C(=O)O (stereo unspecified)	none
O=[N+]([O-])c1ccc(CN2CCN(Cc3ccccc3)CC2)cc1	none
COC(=O)c1cccc(NC(=S)NC[C@H]2C[C@@H]3CCN2C[C@@H]3c2cc(-c3ccc(F)cc3)nn2C)c1	none
Fc1ccc(CN2CCN(c3ccccc3)CC2)c(F)c1	none
O=C(c1ccccc1Cl)c1cc(Cl)ccc1NC(=O)c1cnc2n(c1=O)CCS2	none
CC(=O)Nc1ccc(NC(=O)c2cccn(Cc3ccc(C(F)(F)F)cc3)c2=O)cc1	none
CN1CCc2nc(N)c(C#N)c(-c3ccc(Br)cc3)c2C1	ST2 inh 34.0%
CCN1CCN(Cc2cc(Br)ccc2OC)CC1	none
CN(C)Cc1ccccc1-c1ccc2n(c1=O)C[C@H]1C[C@@H]2CN(C(=O)c2ccccc2)C1	none
Cc1ccccc1-n1c(Cc2ccccc2)nc2ccccc2c1=O	none
COc1cc(/C=C/[N+](=O)[O-])c(OC)cc1C	ST2 inh 42.0%
N#CC1=C(N)Oc2n[nH]c(-c3ccc(F)cc3)c2C1c1ccc(F)cc1 (stereo unspecified)	ST2 inh 32.0%
CC(C)(C)CC(=O)N1C[C@@H]2C[C@H](C1)c1ccc(NC(=O)COc3ccccc3)c(=O)n1C2	none
O=[N+]([O-])c1ccc(CN2CCN(c3ccc(Cl)cc3)CC2)cc1	none
Cn1nc(-c2ccco2)cc1[C@H]1CN2CC[C@H]1C[C@@H]2CNC(=O)c1ccc2c(c1)OCO2	none
CC(=O)Nc1ccc2n(c1=O)C[C@H]1C[C@@H]2CN(C(=O)COc2ccccc2)C1	none
Clc1ccc(CN2CCN(c3ccccc3)CC2)c(Cl)c1	ST2 inh 91.0%
Cc1nc(CN2CCN(C(=O)COc3c(C)ccc(C)c3C)CC2)no1	none
Cc1ccc(C)c(CN2CCN(c3ccccc3)CC2)c1	none
O=C(O)c1cccc2c1NC(C(=O)O)C1CC(Sc3ccccc3[N+](=O)[O-])C(Cl)C21 (stereo unspecified)	ST2 inh 96.0%
COc1ccc(OCC(=O)N2CCCN(C)C3(CCN(C)CC3)C2)cc1	none
Clc1cccc(N2CCN(Cc3ccccc3Cl)CC2)c1	none
Cc1ccc(S(=O)(=O)Nc2ccc3n(c2=O)C[C@H]2C[C@@H]3CN(c3ncccn3)C2)cc1	none
NS(=O)(=O)c1ccc(NC(=O)c2cccn(Cc3ccc(C(F)(F)F)cc3)c2=O)cc1	none
CN1CCN(Cc2ccc(Cl)c(Cl)c2)CC1	none
Cn1nc(C2CCCCC2)cc1[C@H]1CN2CC[C@H]1C[C@@H]2COC(=O)Nc1ccccc1	none
Cn1nc(-c2ccccc2)cc1[C@H]1CN2CC[C@H]1C[C@@H]2CNC(=S)Nc1ccccc1	none
COC(=O)c1cccc(NC(=S)NC[C@H]2C[C@@H]3CCN2C[C@@H]3c2cc(-c3cccs3)nn2C)c1	none
COc1ccccc1N1CCN(C[C@H]2CN3CC[C@H]2C[C@@H]3CNC(=O)c2ccccc2)CC1	none
O=C(Nc1ccc(=O)n2c1[C@@H]1C[C@@H](CN(C(=O)c3ccc(F)cc3)C1)C2)c1ccco1	none
O=[N+]([O-])c1ccccc1CN1CCN(c2ccc(Cl)cc2)CC1	none
Fc1ccc(CN2CCN(c3cccc(Cl)c3)CC2)c(F)c1	none
CCn1ccc(C(=O)N2CCN(C)C3(CCN(C)CC3)C2)cc1=O	none
C=C[C@H]1CN2CC[C@H]1C[C@@H]2CNC(=S)NCCOC	none
CC(C)(C)c1ccc(OCCNc2ccc([N+](=O)[O-])c3cccnc23)cc1	ST2 inh 55.0%
COc1ccc(CN2CCN(CCO)CC2)cc1C	none
CC(=O)c1ccc(N2Cc3ccccc3C2=N)cc1	none
Nc1cc2nc3ccccc3nc2cc1O	ST2 inh 56.0%
O=C([C@H]1CN2CC[C@H]1C[C@@H]2Cn1cc(-c2cccc(O)c2)nn1)N1CCOCC1	none
CCNC(=O)NC[C@H]1C[C@@H]2CCN1C[C@@H]2c1cc(-c2cccs2)nn1C	none

Bioassay records (PubChem BioAssay)
